Measurements reported in PubChem BioAssay (Tox21).
Inconclusive results are not listed. Entries that show only a call come without a potency. Calls of active or inactive are those of the source. Calls come from the whole dose curve; as a rule, active = well fitted curve in the direction sought with a large enough effect in the repeat runs; inconclusive = weak or mixed curves; inactive = no such curve, though single readings can be large; an effect the other way counts as inactive or inconclusive.

Tests used:
[1] = Human pregnane X receptor (PXR) small molecule agonists, qHTS cell viability counter screen (AID 1346977); note: nearly all actives have a fitted effect of over 50% in size; note: potency is the fitted concentration of half-maximal effect
Outline: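 Cytotoxicity counter screen run in the same wells as the PXR luciferase assay, using PXR-Luc HepG2 cells in charcoal-stripped serum medium. Viability: CellTiter-Fluor fluorescence after 24hr compound treatment.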

[2] = Caspase-3/7 induction in HepG2 cells by small molecules, qHTS assay (AID 1346978); note: nearly all actives have a fitted effect of over 15% in size; note: potency is the fitted concentration of half-maximal effect
Outline: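 Wild-type HepG2 cells (2,000/well) were settled 5 h at 37 C, 5% CO2, then exposed to compounds in DMSO for 17 h. Caspase-3/7 activity was read by luminescence 30 min after adding Caspase-Glo 3/7 reagent at room temperature.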

[3] = Caspase-3/7 induction in CHO-K1 cells by small molecules, qHTS cell viability counter screen (AID 1346979); note: nearly all actives have a fitted effect of over 35% in size; note: potency is the fitted concentration of half-maximal effect
Outline: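 Cytotoxicity counter screen run in parallel with the caspase-3/7 assay: CHO-K1 cells, 16hr compound treatment at 37C, then CellTiter-Fluor for 1hr before fluorescence reading.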

[4] = Caspase-3/7 induction in CHO-K1 cells by small molecules, qHTS assay (AID 1346980); note: nearly all actives have a fitted effect of over 15% in size
Outline: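 Wild-type cells were seeded at 1,500 per well and settled 5 hr at 37 C, 5% CO2, then exposed to DMSO-dissolved compounds for 17 hr. Caspase-Glo 3/7 reagent was added, and luminescence was read after 30min at room temperature.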

[5] = Caspase-3/7 induction in HepG2 cells by small molecules, qHTS cell viability counter screen (AID 1346981); note: series mostly up to about 92 µM; nearly all actives have a fitted effect of over 30% in size
Outline: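 Steps: seed 2,000 HepG2 cells per well; incubate 5 hr at 37 C; pin-add compounds in DMSO; incubate 16 hr; add CellTiter-Fluor; after 1 hr at 37 C and 5% CO2, read fluorescence.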

[6] = molecular target: Cytochrome P450 2D6 (Homo sapiens) (UniProt P10635); assay: Cytochrome P450 Family 2 Subfamily D Member 6 (CYP2D6) small molecule antagonists: luciferase reporter qHTS assay (AID 1671196); note: nearly all actives have a fitted effect of over 50% in size; note: potency is the fitted concentration of half-maximal effect
Chain of Cytochrome P450 2D6 (Homo sapiens) (P10635 whole entry, looked up): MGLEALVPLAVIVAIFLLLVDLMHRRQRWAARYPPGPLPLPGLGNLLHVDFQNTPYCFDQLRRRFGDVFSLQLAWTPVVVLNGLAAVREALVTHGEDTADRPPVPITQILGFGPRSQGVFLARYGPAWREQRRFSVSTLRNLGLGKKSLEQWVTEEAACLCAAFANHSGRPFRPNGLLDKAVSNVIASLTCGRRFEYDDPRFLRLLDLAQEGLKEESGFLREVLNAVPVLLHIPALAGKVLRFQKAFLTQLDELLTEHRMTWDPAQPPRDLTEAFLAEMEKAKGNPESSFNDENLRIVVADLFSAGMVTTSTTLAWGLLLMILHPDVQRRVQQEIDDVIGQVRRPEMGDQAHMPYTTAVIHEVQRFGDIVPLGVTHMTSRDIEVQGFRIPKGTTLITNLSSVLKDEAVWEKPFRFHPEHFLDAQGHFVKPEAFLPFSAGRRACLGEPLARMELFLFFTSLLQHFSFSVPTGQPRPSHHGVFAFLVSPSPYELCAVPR
Outline: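 P450-Glo format: CYP2D6 converts a proluciferin substrate to luciferin in an NADPH-driven reaction lasting 1 h at room temperature. Light output, proportional to CYP2D6 activity, reflects interference by test chemicals.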

[7] = molecular target: Cytochrome P450 2C19 (Homo sapiens) (UniProt P33261); assay: Cytochrome P450 Family 2 Subfamily C Member 19 (CYP2C19) small molecule antagonists: luciferase reporter qHTS assay (AID 1671197); note: nearly all actives have a fitted effect of over 65% in size; note: potency is the fitted concentration of half-maximal effect
Chain of Cytochrome P450 2C19 (Homo sapiens) (P33261 whole entry, looked up): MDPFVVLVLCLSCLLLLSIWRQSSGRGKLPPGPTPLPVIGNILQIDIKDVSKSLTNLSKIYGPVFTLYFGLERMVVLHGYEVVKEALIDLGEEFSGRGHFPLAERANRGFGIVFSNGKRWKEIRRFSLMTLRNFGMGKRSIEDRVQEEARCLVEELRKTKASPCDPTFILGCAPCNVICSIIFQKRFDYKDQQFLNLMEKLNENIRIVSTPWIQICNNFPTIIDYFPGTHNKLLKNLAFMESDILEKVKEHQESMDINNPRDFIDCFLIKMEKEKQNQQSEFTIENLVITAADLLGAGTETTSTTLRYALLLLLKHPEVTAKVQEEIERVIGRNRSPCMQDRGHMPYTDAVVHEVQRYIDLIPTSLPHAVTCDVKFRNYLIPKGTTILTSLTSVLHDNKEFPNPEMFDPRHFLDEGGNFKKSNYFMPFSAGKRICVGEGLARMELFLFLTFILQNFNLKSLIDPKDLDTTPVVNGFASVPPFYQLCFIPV
Outline: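 Luminescent readout of CYP2C19 activity: luciferin product detected 20 min after adding detection reagent. Before that, compound and enzyme-substrate mix preincubated 10 min at room temperature; NADPH-regenerating system started a 1 h, 37C reaction. Ketoconazole as positive control.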

[8] = molecular target: Cytochrome P450 2C9 (Homo sapiens) (UniProt P11712); assay: Cytochrome P450 Family 2 Subfamily C Member 9 (CYP2C9) small molecule antagonists: luciferase reporter qHTS assay (AID 1671198); note: nearly all actives have a fitted effect of over 50% in size; note: potency is the fitted concentration of half-maximal effect
Chain of Cytochrome P450 2C9 (Homo sapiens) (P11712 whole entry, looked up): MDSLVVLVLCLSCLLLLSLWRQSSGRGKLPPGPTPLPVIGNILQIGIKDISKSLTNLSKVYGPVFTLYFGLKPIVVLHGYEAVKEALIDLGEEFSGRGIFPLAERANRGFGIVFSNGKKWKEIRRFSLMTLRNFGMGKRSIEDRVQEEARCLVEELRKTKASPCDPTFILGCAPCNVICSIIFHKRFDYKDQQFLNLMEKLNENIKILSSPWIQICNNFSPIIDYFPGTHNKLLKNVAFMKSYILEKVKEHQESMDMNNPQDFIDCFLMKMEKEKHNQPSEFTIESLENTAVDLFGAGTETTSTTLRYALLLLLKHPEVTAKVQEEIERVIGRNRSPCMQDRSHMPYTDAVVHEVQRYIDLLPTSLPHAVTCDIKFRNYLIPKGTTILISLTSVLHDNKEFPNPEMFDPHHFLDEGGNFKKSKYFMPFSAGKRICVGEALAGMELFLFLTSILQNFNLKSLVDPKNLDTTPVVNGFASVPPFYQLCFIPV
Outline: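 CYP2C9 activity was measured with a P450-Glo proluciferin substrate. Enzyme–substrate mix was held with compound for 10 min at room temperature, then NADPH regeneration solution was added for 1 h at 37C. Luciferin product was read as luminescence.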

[9] = molecular target: Cytochrome P450 1A2 (Homo sapiens) (UniProt P05177); assay: Cytochrome P450 Family 1 Subfamily A Member 2 (CYP1A2) small molecule antagonists: luciferase reporter qHTS assay (AID 1671199); note: nearly all actives have a fitted effect of over 50% in size; note: potency is the fitted concentration of half-maximal effect
Chain of Cytochrome P450 1A2 (Homo sapiens) (P05177 whole entry, looked up): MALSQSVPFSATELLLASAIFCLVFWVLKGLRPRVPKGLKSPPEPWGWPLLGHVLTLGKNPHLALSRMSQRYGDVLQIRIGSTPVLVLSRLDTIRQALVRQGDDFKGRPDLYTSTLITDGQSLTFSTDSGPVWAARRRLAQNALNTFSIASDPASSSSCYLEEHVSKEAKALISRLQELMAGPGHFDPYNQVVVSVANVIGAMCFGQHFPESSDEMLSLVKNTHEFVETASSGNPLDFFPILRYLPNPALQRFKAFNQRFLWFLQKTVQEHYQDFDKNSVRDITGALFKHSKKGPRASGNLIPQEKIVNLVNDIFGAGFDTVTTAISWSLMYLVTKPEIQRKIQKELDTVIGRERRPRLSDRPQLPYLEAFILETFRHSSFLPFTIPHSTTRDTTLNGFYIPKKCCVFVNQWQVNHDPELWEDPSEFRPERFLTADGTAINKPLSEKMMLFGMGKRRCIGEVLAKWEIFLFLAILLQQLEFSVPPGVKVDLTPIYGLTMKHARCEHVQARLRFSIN
Outline: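 Inhibition of CYP1A2 conversion of proluciferin to luciferin, detected by luminescence. Reaction run 1 h at room temperature with NADPH regeneration after brief compound preincubation.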

[10] = molecular target: Voltage-gated inwardly rectifying potassium channel KCNH2 (Homo sapiens) (UniProt Q12809); assay: Human Ether-a-go-go-Related Gene (hERG) channel small molecule antagonists: fluorescence cell-based qHTS assay (AID 1671200); note: nearly all actives have a fitted effect of over 50% in size; note: potency is the fitted concentration of half-maximal effect
Chain of Voltage-gated inwardly rectifying potassium channel KCNH2 (Homo sapiens) (Q12809 whole entry, looked up): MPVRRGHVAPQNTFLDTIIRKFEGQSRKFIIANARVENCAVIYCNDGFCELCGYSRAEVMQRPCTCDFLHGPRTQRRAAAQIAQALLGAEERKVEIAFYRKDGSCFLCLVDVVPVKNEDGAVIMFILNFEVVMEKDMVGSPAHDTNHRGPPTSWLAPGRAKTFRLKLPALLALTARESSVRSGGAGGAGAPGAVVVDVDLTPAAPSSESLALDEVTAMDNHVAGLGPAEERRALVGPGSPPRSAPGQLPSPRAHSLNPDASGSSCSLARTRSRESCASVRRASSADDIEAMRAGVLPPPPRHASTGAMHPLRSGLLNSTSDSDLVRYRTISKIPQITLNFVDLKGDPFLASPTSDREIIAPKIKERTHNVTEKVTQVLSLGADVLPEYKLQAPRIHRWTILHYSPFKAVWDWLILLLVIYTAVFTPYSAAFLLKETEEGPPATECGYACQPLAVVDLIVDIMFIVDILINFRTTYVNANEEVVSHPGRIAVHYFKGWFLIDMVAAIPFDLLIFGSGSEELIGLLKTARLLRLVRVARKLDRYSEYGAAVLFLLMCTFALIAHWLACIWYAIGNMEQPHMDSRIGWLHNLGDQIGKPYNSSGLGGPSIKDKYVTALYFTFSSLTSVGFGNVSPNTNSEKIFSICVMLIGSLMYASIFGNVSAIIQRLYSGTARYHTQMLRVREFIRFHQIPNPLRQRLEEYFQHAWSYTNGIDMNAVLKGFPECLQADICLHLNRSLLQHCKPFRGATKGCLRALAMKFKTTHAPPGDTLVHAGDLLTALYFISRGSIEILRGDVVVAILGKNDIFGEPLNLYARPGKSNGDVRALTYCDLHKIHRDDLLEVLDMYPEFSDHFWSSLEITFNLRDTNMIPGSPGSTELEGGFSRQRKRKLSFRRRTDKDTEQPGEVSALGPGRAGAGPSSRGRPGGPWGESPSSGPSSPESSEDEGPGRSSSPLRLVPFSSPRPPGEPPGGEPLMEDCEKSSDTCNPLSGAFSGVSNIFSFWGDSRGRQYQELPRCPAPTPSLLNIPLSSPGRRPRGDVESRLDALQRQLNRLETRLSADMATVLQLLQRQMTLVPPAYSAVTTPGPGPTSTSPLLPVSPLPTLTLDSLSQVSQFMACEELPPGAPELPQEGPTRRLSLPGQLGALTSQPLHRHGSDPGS
Outline: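 Fluorescence at 540 nm emission (480 nm excitation) was recorded kinetically for 2 min at 1-second intervals once the thallium-containing stimulus reached cells previously loaded with FluxOR II dye.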

[11] = molecular target: Cytochrome P450 3A4 (Homo sapiens) (UniProt P08684); assay: Cytochrome P450 Family 3 Subfamily A Member 4 (CYP3A4) small molecule antagonists: luciferase reporter qHTS assay (AID 1671201)
Chain of Cytochrome P450 3A4 (Homo sapiens) (P08684 whole entry, looked up): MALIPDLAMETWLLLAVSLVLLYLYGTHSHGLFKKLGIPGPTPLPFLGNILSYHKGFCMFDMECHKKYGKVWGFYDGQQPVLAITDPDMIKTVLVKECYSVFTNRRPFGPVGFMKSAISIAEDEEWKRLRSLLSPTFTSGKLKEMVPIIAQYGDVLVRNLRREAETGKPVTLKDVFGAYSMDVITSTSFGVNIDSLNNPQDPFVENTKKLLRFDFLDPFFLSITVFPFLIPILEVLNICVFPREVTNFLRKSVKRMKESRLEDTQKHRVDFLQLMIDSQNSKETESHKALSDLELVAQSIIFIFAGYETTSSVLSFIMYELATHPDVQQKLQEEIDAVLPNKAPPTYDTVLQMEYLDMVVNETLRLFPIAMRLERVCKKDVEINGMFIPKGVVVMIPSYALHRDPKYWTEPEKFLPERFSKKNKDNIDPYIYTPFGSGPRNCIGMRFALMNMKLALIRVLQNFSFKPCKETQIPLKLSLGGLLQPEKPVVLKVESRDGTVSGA
Outline: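 qHTS, 1536-well. CYP3A4 + proluciferin substrate, cpd 10 min RT → NADPH regen 1 h RT → detection reagent 20 min → luminescence (RLU). Ketoconazole positive control.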

[12] = molecular target: Nuclear receptor subfamily 1 group I member 2 (Homo sapiens) (UniProt O75469); assay: Human pregnane X receptor (PXR) small molecule agonists, qHTS assay (AID 1346982); note: nearly all actives have a fitted effect of over 35% in size; note: potency is the fitted concentration of half-maximal effect
Chain of Nuclear receptor subfamily 1 group I member 2 (Homo sapiens) (O75469 whole entry, looked up): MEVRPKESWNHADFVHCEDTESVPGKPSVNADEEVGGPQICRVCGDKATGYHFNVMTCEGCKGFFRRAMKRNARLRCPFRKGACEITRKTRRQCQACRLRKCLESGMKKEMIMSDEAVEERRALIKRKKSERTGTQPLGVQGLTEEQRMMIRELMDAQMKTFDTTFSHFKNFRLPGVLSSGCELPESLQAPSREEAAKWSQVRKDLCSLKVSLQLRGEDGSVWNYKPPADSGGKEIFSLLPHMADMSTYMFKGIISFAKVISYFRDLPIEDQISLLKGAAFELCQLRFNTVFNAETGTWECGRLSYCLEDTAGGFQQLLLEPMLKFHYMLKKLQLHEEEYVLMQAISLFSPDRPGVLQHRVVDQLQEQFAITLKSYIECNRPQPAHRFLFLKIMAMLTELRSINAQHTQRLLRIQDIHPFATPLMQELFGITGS
Outline: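 Agonist mode qHTS: PXR-Luc HepG2 cells plated 5 hr before DMSO-dissolved compounds were pinned in, cultured 24 hr at 37 C, 5% CO2; ONE-Glo luminescence readout.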

| Compound | Potency [1] | Potency [2] | Potency [3] | outcome [4] | Potency [5] | Potency [6] | Potency [7] | Potency [8] | Potency [9] | Potency [10] | Potency [11] | Potency [12] |
| --- | --- | --- | --- | --- | --- | --- | --- | --- | --- | --- | --- | --- |
| CSSc1ccoc1C | inactive | inactive | inactive | inactive | inactive | inactive | inactive | inactive | inactive | inactive | inactive |  |
| COC(CC(C)CCCC(C)(C)O)OC (configuration not stated) | inactive | inactive | inactive | inactive |  |  |  |  |  | inactive | inactive | inactive |
| CCOc1ncc(F)c(=O)[nH]1 | inactive | inactive | inactive | inactive | inactive | inactive | inactive | inactive |  | inactive | inactive |  |
| CCC1CCC(CCC(=O)O)C1 (configuration not stated) | inactive | inactive | inactive | inactive | inactive | inactive | 40.8 µM (active) | 36.4 µM (active) |  | inactive | inactive |  |
| BrC(Br)C(Br)Br | inactive | inactive | inactive | inactive | inactive |  |  | inactive |  | inactive | inactive |  |
| Cc1ccc(NC(=O)N(C)C)cc1NC(=O)N(C)C | inactive | inactive | inactive | inactive | inactive | inactive | inactive |  |  | inactive |  |  |
| NC(=O)c1ccccc1[N+](=O)[O-] | inactive | inactive | inactive | inactive | inactive | inactive |  | inactive |  | inactive |  |  |
| O=[N+]([O-])c1ccc2ncccc2c1 | inactive | inactive | inactive | inactive | inactive |  |  | inactive | 1.59 µM (active) | inactive | inactive |  |
| CCCC(=O)OC(=O)CCC | inactive | inactive | inactive | inactive | inactive | inactive | inactive | inactive |  | inactive | inactive |  |
| CN=C(N)NC(=O)Nc1c(C)cccc1C | inactive | inactive | inactive | inactive | inactive | inactive |  | inactive | inactive | inactive | inactive |  |
| CC(=O)OCC(=O)[C@@]1(OC(C)=O)[C@@H](C)C[C@H]2[C@@H]3C[C@H](F)C4=CC(=O)C=C[C@]4(C)[C@@]3(F)[C@@H](O)C[C@@]21C | inactive | inactive | inactive | inactive | inactive | inactive | inactive |  | inactive | inactive | inactive |  |
| CCOC(=O)C(C)O (configuration not stated) | inactive | inactive | inactive | inactive | inactive |  | inactive | inactive | inactive | inactive | inactive |  |
| CCCCCCCCCCCCCC(=O)OCC(O)CO (configuration not stated) | inactive | inactive | inactive | inactive | inactive | inactive |  | 22.4 µM (active) | 22.4 µM (active) | inactive |  |  |
| CC1CCc2nccnc21 (configuration not stated) | inactive | inactive | inactive | inactive |  |  |  | inactive |  | inactive | inactive | inactive |
| O=NN(CCCl)C(=O)NCCCl | inactive | inactive | inactive | inactive | inactive |  |  |  |  | inactive |  |  |
| Oc1cccc2[nH]ccc12 | inactive | inactive | inactive | inactive | inactive | 15.5 µM (active) |  | 15.5 µM (active) | inactive | inactive | inactive |  |
| CC1CCCO1 (configuration not stated) | inactive | inactive | inactive | inactive | inactive | inactive |  | inactive |  | inactive | inactive |  |
| CCC(=O)OCc1ccc(OC)cc1 | inactive | inactive | inactive | inactive |  | inactive | 64.9 µM (active) |  | 57.8 µM (active) | inactive | inactive | inactive |
| O[C@@H](CNC[C@H](O)[C@H]1CCc2cc(F)ccc2O1)[C@@H]1CCc2cc(F)ccc2O1 | 29.8 µM (active) | 33.5 µM (active) | 33.5 µM (active) |  |  | 0.275 µM (active) | inactive | inactive | inactive | 2.68 µM (active) | inactive | inactive |
| Nc1nc2ccc(OC(F)(F)F)cc2s1 | inactive | inactive |  | inactive | inactive |  |  |  |  |  |  | 13.3 µM (active) |
| CC(O)Cn1cnc2c1c(=O)n(C)c(=O)n2C (configuration not stated) | inactive | inactive | inactive | inactive | inactive |  |  |  |  | inactive |  |  |
| C1=CCC2CC=CC2C1 (configuration not stated) | inactive | inactive | inactive | inactive | inactive |  | 70.9 µM (active) | inactive |  | inactive |  |  |
